# HTR5A inv ctr: inverse agonist of human HTR5A in OPRM1-OPRD1 counter-screen. P47898. HTR5A cell line, luminescence, inverse agonism. inhibition, % at 9.3 µM. actives 0.083% (n = 340,000). AID 504634; in the data active = inhibition mostly above about 23%, no sharp cut-off; inactive = mostly below about 18%;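 also: 0% = cells with DMSO and 100% = no-cell wells with DMSO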
# Target sequence (P47898 whole entry, looked up): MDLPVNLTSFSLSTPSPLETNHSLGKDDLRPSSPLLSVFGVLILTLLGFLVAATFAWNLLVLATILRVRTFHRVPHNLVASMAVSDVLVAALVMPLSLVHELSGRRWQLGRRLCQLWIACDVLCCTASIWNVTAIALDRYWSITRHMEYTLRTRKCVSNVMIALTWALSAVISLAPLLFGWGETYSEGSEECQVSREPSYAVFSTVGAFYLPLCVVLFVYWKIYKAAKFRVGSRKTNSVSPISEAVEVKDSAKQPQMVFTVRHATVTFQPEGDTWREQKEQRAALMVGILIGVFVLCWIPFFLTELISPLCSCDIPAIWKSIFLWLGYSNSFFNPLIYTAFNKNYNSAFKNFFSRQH
# HTR5A ag: counter-screen for OPRM1-OPRD1 agonists: human HTR5A agonism; P47898; HTR5A agonist assay, luminescence, cell-based; activation, % at 9.3 µM; actives 0.61% (n = 340,000); AID 504692; in the data active = activation mostly above about 9.5%, no sharp cut-off; inactive = mostly below about 7.6%;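 also: 0% = cells with vehicle only and 100% = reference agonist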
# MOR-DOR inv ag: inverse agonist of human OPRM1-OPRD1 heterodimerization. P35372+P41143. cell-based MOR-DOR heterodimer luminescence, inverse agonism. inhibition, % at 9.3 µM. actives 0.21% (n = 340,000); in the data active = inhibition above about 22%, passing the limit was not always enough;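 also: 0% = cells with DMSO and 100% = wells without cells with DMSO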
# MOR-DOR ag: agonists of human mu-delta opioid receptor heterodimerization; cells, OPRM1-OPRD1 heterodimerization, luminescence; activation, % at 9.3 µM; actives 0.3% (n = 340,000); AID 504326; in the data active = activation above about 18%;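 also: 0% = vehicle-treated cells and 100% = reference agonist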
# PvdQ acylase: P. aeruginosa PvdQ acylase inhibition. purified PvdQ acylase, fluorescence plate reader. inhibition, % at 10 µM. actives 0.063% (n = 340,000). AID 488965; in the data active = inhibition above about 30%, passing the limit was not always enough;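 also: 0% = vehicle neutral wells and 100% = reference inhibitor wells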
# Yeast superoxide: lowers age-related superoxide in aged yeast cells | S. cerevisiae aged cells, superoxide DHE fluorescence; hits give low values | superoxide response (% of plate mean), % at 10 µM | actives 0.18% (n = 330,000);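 active = superoxide response under a set limit, about three screen SD below normal, cut at about 65% in these data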;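 also: yeast aged for seven days with compound at 30 °C before DHE staining; 100% = average MFI of all compound-treated wells on the plate with controls excluded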
# Superoxide pick: confirmation of caloric restriction mimetics inhibiting yeast age-related superoxide | shares compounds with Yeast superoxide | superoxide response (% of plate), % at 10 µM | AID 434994 | S. cerevisiae aging, superoxide DHE fluorescence; hits give low values | actives 1% (n = 850);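 active = superoxide signal below 65% of the plate average of sample wells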;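 also: cells aged with compound for 7 days at 30 degrees C before staining; 100% equals mean DHE fluorescence of all compound wells on the plate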
# DHE fluor count: compound alters DHE oxidation or fluorescence in yeast | AID 435000 | fluorescence response, % at 10 µM | S. cerevisiae BY4741, flow cytometry; hits give low values | 850 tested, under 10 active | shares compounds with Yeast superoxide;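 active = fluorescence response below 15%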;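 also: percent of the mean fluorescence averaged over all compound wells on the plate; lower means stronger quenching of DHE signal or ROS scavenging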
# Starred values were filed as active, the others as inactive; . = not tested or not shown. An excerpt weighted towards active compounds, which were near 1.3% of everything screened.
SMILES,HTR5A inv ctr,HTR5A ag,MOR-DOR inv ag,MOR-DOR ag,PvdQ acylase,Yeast superoxide,others
CC(=O)C1CCC2(O)C3CCC4=CC(=O)CCC4(C)C3CCC12C (stereo unspecified),9,-2,19,-4,-7,.,
Cc1cc(N2CCN(C)CC2)nc2ccccc12,-34,9.1*,1,0,-12,104,
COC(=O)C1=C(c2ccc(Cl)c(C(F)(F)F)c2)C[C@@H]2CC[C@H]1N2C(=O)NCCCOC(C)C,-9,4,11,-2,5,90,
CC1CN(c2ccccn2)C(C)CN1C(=O)C(O)(c1ccccc1)c1ccccc1 (stereo unspecified),-10,3,13,-3,-21,.,
Cc1ccc(C(=O)Nc2ccc(Cl)cc2C(=O)c2ccccc2)cc1,-39,11*,-43,7,-5,104,
CCN1C[C@]2(COC)CC[C@H](O)[C@@]34C5C[C@@H]6[C@@H](OC)C[C@@](O)(C5[C@H]6O)[C@](O)([C@@H](OC)C23)[C@@H]14 (stereo partly specified),3,3,12,-2,-10,80,
COc1ccc(-n2c(/C=C/c3ccc(O)cc3)nc3ccccc3c2=O)cc1,-38,10.0*,-5,1,23,88,
CN(C)c1ccc(C(=O)N/N=C/C23CC[C@@H](O)CC2(O)CC[C@@H]2[C@@H]3CCC3(C)C(C4=CC(=O)OC4)CCC23O)cc1 (stereo partly specified),6,35*,-301,59*,3,94,
Cc1cc(C)cc(N2C(=O)NC(=O)/C(=C\c3cccn3-c3ccc(Cl)cc3)C2=O)c1,-51,14*,-7,1,21,118,
O=C(O)[C@H]1NC[C@H]2C[C@H]21,0,0,9,-2,-4,99,
NCCc1c[nH]c2ccccc12,-7,50*,-11,2,-13,128,
COc1ccc(C2=NCC(=S)Nc3ccc(Cl)cc32)cc1Cl,11,-4,-20,4,-23,112,
CC(=O)NCCc1c[nH]c2ccccc12,9,0,-1,0,-26,102,
O=c1[nH]c(=O)n(Cc2ccccc2)c(O)c1/C=N/NCCO,.,.,.,.,.,89,
COc1ccc(C(=O)N/N=C/C23CC[C@@H](O)CC2(O)CC[C@@H]2[C@@H]3CCC3(C)C(C4=CC(=O)OC4)CCC23O)cc1 (stereo partly specified),19,30*,-169,34*,-6,96,
c1coc(CNCCc2c[nH]c3ccccc23)c1,-50,13*,9,-2,-4,98,
C[C@]12CCC(=O)C[C@@H]1CC[C@@H]1[C@@H]2CC[C@]2(C)[C@@H](O)CC[C@@H]12,-15,6,-5,1,-9,54*,Superoxide pick=78;DHE fluor count=100
N#Cc1cc2c(nc1SCC(=O)Nc1cc(Cl)ccc1Cl)C1CCN2CC1,-1,0,3,-1,-18,102,
CC(C)c1ccc(-n2c(O)c(C=NCCN3CCNCC3)c(=O)[nH]c2=S)cc1,-39,10*,-4,1,-11,100,
Cc1ccc(-n2c(O)c(C=NCCN3CCNCC3)c(=O)[nH]c2=S)cc1,2,-1,5,-1,-10,114,
C[C@@H]1O[C@@H](O[C@@H]2C=C3CC[C@@H]4C(CC[C@]5(C)[C@@H](c6ccc(=O)oc6)CC[C@]45O)[C@@]3(C)CC2)[C@H](O)[C@H](O)[C@H]1O (stereo partly specified),-65,22*,-393,68*,-7,101,
O=c1c2ccccc2nc(/C=C/c2ccc(O)cc2)n1-c1cccc(O)c1,-25,9.8*,12,-2,1,110,
COc1cc(CNCCc2ccc3c(c2)OCO3)cc(OC)c1OC,0,0,-9,2,-8,95,
C[C@@H]1O[C@@H](O[C@H]2C[C@@H](O)[C@]3(CO)[C@H]4[C@H](O)C[C@]5(C)[C@@H](C6COC(=O)C6)CC[C@]5(O)[C@@H]4CC[C@]3(O)C2)[C@H](O)[C@H](O)[C@H]1O (stereo partly specified),-81,27,-404,73*,-10,85,
C#CC1(O)C=CC2C3CCC4=CC(=O)CCC4C3CCC21CC (stereo unspecified),10,-3,-3,1,-13,92,
SMILES,HTR5A inv ctr,HTR5A ag,MOR-DOR inv ag,MOR-DOR ag,PvdQ acylase,Yeast superoxide,others
C#CC1(O)CCC2C3CCC4=CC(=O)CCC4=C3C=CC21C (stereo unspecified),-43,11*,2,0,-1,.,
Cc1cc(C)cc(N2C(=O)NC(=O)/C(=C\c3cccn3-c3ccccc3)C2=O)c1,-23,12,-7,1,-4,96,
O=c1c2ccccc2nc(/C=C/c2ccc(O)cc2)n1-c1ccc(O)cc1,11,-3,-12,3,-4,101,
ClCCN1CCSCC1,-3,1,14,-3,-3,.,
CC(C)(C)C(=O)NC1CCSC1=O (stereo unspecified),.,.,.,.,.,99,
CC(=O)OC1CC(OC2C(O)CC(OC3C(O)CC(OC4CCC5(C)C(CCC6C5CCC5(C)C(C7=CC(=O)OC7)CCC65O)C4)OC3C)OC2C)OC(C)C1OC1OC(CO)C(O)C(O)C1O (stereo unspecified),-146,37*,-349,68*,5,.,
O=c1cccc2n1C[C@H]1C[C@@H]2CN2CCCC[C@@H]12,3,1,5,-1,16,90,
S=c1[nH]c2ccccc2[nH]1,-29,10*,16,-3,1,104,
CN(C)CCN(C(=O)COc1ccc(Cl)cc1)c1nc2cc3c(cc2s1)OCO3,-12,9,1,0,12,103,
CC(=O)N[C@@H]1CC[C@@]2(O)[C@H]3Cc4ccc(O)c5c4[C@@]2(CCN3CC2CC2)[C@@H]1O5,10,-4,-33,8,-10,96,
CCN1/C(=C\C=C\C2=[N+](CC)c3ccccc3C2(C)C)C(C)(C)c2ccccc21,38*,-11,-53,8,-1,123,
CCOc1cccc(CNCCc2c(C)[nH]c3ccc(OC(F)(F)F)cc23)c1O,-63,16*,-111,20*,-18,112,
Cc1cccc(CCNCc2cc3ccc(C)cc3[nH]c2=O)c1,-43,12*,5,-1,-13,97,
Cn1c(=O)[nH]c2nncnc2c1=O,-15,-2,0,0,1,60*,
N#Cc1cc2c(nc1SCC(=O)Nc1ccc(Cl)cc1)C1CCN2CC1,-2,12*,-4,1,-12,105,
Cc1ccc2[nH]c(C)c(CCNCc3ccco3)c2c1,5,-1,-2,0,-10,110,

# Source: PubChem BioAssay
